Shown are actives, neighbours in structure and some others; about 8.7% of the full set was active somewhere.
G9a block – G9a (human) methyltransferase inhibition | Potency, µM (titrated, usually from 102 µM), without a hit: at the highest dose activity, negative = inhibition, usual class: inhibitors | 8.8% of 350,000 active | G9a H3K9 monomethylation, AlphaScreen, 2 h; note: % is set by controls: 0 for no effect and ±100 for the full control effect; nearly all actives have a fitted effect of over 75% in size
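Chemiluminescent proximity detection of H3K9 monomethylation, read after 10 min bead incubation in the dark. Reaction: 20 nM G9a, 500 nM biotin-H3K9 peptide, 20 uM SAM cofactor, 2 h, room temperature, following 15 min enzyme-compound preincubation.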
BAZ2B inh – BAZ2B (human) inhibition; Q9UIF8; AlphaScreen BAZ2B-H3K14Ac peptide displacement; Potency, µM (doses to about 114 µM), for the others: top-dose activity change, negative = inhibition, actives largely listed as inhibitors; 4.4% of 360,000 active; AID 504333; note: % is set by controls: 0 for no effect and ±100 for the full control effect; nearly all actives have a fitted effect of over 60% in size
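BAZ2B 50 nM plus b-H3(5-23)K14Ac 50 nM, PBS pH 7.4/0.01% Tween-20, 30 min RT; compound added (max 110 uM), 30 min RT; streptavidin donor/Ni-chelate acceptor beads 10 ug/mL final, 20 min dark; AlphaScreen read.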
Sfp PPTase inh – blocks B. subtilis Sfp PPTase activity; 3.5% of 310,000 active; Biochemical Sfp PPTase activity, qHTS; Q9F4F7; Potency, µM, for the others: largest response in the series, negative = inhibition, hits mostly inhibitors;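 note: the enzyme is Sfp with the accession as filed and its product quenches rhodamine fluorescence; 0% = enzyme reaction without inhibitor and -100% = no enzyme wells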
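Step 1, compound plus 15 nM Sfp-PPTase, 15 min, room temperature. Step 2, add rhodamine-CoA (5 uM) and BHQ-2-YbbR (12.5 uM). Step 3, read 525/598 nm fluorescence at 0 and 30 min.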
12-LOX inh – ALOX12 (human) lipoxygenase inhibition; P18054; purified 12hLO, xylenol orange hydroperoxide absorbance; Potency, µM (series often up to 108 µM), for the others: at the top dose activity change, negative = inhibition, most hits filed as inhibitors; 1.1% of 580,000 active; AID 1671190; note: % is set by controls: 0 for no effect and ±100 for the full control effect
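Purified human 12hLO at 150 nM in 25 mM Hepes, 0.01% Triton X-100, pH 7.0, preincubated 15 min at room temperature with compound. Reaction started with 40 uM arachidonic acid, 30 min at room temperature. Hydroperoxide measured by Fe-xylenol orange, 573/405 nm absorbance ratio.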
HP1b binding inh – inhibitors of HP1-beta chromodomain binding to methylated histone tails | Potency, µM (titrated, usually from 114 µM), for inactives: top-dose activity change, negative = inhibition, usual class: inhibitors | 0.56% of 390,000 active | AlphaScreen HP1-beta / biotin-H3K9me3 peptide binding | AID 540317 | P83916; note: nearly all actives have a fitted effect of over 70% in size
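Compound inhibition of the preformed complex between 50 nM HP1-beta and 50 nM biotinylated H3K9me3 peptide was read by AlphaScreen. Buffer was PBS pH 7.4 with 0.01% Tween-20. Incubations ran 30 min at room temperature, with 10 ug/mL donor/acceptor beads.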
JMJD2A Tudor inh – JMJD2A Tudor domain (human) inhibition | AlphaScreen JMJD2A-Tudor / H3K4me3 peptide binding | Potency, µM (titrated, usually from 114 µM), for inactives: at the top dose activity change, negative = inhibition, usual class: inhibitors | 4.4% of 390,000 active; note: % is set by controls: 0 for no effect and ±100 for the full control effect; nearly all actives have a fitted effect of over 50% in size
Target sequence (O75164 whole entry, looked up, the tested form may be a part): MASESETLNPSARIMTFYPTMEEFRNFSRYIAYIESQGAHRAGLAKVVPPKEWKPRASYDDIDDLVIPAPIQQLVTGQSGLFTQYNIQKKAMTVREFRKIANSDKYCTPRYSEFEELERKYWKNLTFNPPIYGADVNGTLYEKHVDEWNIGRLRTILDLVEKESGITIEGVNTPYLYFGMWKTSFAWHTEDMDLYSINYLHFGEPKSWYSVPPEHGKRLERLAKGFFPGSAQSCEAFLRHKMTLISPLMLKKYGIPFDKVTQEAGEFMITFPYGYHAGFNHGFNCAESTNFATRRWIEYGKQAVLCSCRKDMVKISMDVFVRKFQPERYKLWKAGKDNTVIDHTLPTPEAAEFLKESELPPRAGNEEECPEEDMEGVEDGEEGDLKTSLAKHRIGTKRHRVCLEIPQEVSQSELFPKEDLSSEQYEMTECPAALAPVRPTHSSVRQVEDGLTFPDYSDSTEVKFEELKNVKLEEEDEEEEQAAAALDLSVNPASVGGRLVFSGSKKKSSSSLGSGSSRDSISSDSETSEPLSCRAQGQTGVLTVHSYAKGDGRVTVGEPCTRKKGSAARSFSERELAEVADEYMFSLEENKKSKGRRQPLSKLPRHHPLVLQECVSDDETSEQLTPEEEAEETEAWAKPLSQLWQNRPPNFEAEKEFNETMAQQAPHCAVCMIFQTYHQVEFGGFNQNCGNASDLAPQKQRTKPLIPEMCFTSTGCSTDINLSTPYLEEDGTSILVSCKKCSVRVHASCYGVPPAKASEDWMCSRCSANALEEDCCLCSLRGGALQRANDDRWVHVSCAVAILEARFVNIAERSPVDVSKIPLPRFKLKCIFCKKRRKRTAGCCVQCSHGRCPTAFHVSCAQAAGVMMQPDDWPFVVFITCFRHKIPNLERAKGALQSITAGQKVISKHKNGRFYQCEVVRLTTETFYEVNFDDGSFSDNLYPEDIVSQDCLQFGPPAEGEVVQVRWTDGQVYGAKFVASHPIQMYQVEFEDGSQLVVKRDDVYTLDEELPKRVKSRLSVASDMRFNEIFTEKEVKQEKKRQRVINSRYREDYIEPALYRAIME
* = called active by the depositor; i = inactive; ? = inconclusive; / = not tested or not shown; [ ] = another dose, or the depositor's remark. Calls come from the whole dose curve; as a rule, active = well fitted curve in the direction sought with a large enough effect; inconclusive = small, poorly fitted or top-dose-only effect, or another doubt; inactive = no such curve, though single readings can be large; an effect the other way counts as inactive or inconclusive. Potency is the fitted concentration of half-maximal effect.

SMILES	G9a block	BAZ2B inh	Sfp PPTase inh	12-LOX inh	HP1b binding inh	JMJD2A Tudor inh
O=C(COc1cc(F)ccc1[N+](=O)[O-])Nc1ccc(N2CCCCC2)cc1	?	32µM*	/	-33%	?	40µM*
C#CCOCCOCCOCCNc1nc(N2CCN(C(=O)[C@H]([C@@H](C)CC)n3cc(CCCN=C(N)N)nn3)CC2)nc(N2CCN(C(=O)[C@H](CCCCN)n3cc(CCCC)nn3)CC2)n1	?	-38%	4%	?	17%	-31%
Oc1cccc(/C=N/N2CCCCC2)c1O	45µM*	-33%	-28%	-18%	19%	-27%
S=c1[nH]nc(Cc2cccc3ccccc23)n1-c1ccccc1	?	-34%	18%	?	8%	79µM*
COc1cccc(NC(=O)NOCc2ccccc2)c1	/	/	/	-53%	/	/
CCOC(=O)C1CCCN(C(=O)Cn2sc3nc(C)cc(C)c3c2=O)C1 (stereo not drawn)	1.6µM*	15%	1.8µM*	/	?	5.6µM*
S=c1[nH]c(-c2ccccc2)cn1/N=C/c1ccncc1	1.6µM*	-22%	79µM*	?	-24%[57 µM]	0.71µM*
CCCCC(c1nnnn1CCOC)N1CCN(c2cccc(OC)c2)CC1 (stereo not drawn)	45µM*	50µM*	8%	?	14%	1%[11.4 µM]
CCOc1cc(C(=S)N2CCOCC2)ccc1OC(=O)c1ccc(C)cc1	45µM*	-32%	-9%	-15%	-21%	?
c1ccc2c(OCCCCN3CCCC3)cccc2c1	35µM*	56µM*	-11%	-24%	?	40µM*
CCOC(=O)CSc1nc2ccccc2n2cnnc12	?	-6%	56µM*	?	27%	-33%
O=S1(=O)NC2c3ccccc3CC2O1 (stereo not drawn)	/	8%[57.1 µM]	-2%	-21%	46%	-16%
NC1=NC(=O)/C(=C/c2cccc(-c3ccc(S(N)(=O)=O)cc3)c2)S1	35µM*	?	-23%	-26%	12%	-23%
COc1cc(NC(=S)N2CCCCC2C)cc(OC)c1OC (stereo not drawn)	-49%	-19%	45µM*	-10%	40%	-4%
CCOc1ccccc1NC(=O)COC(=O)C1CC(=O)N(c2c(C)cccc2C)C1 (stereo not drawn)	56µM*	-27%	14%	-10%	-21%	1%
O=C(O)c1ccc(-c2ccc(CNC3CCCC3)o2)cc1	/	/	/	-24%	/	/
CCOc1ccc(NC(=O)CCNS(=O)(=O)c2ccc3c(c2)CC(C)N3C(C)=O)cc1 (stereo not drawn)	9%[59 µM]	-14%	14%	5%	15%	25µM*
N[C@@H](CO)c1nc(C2CCOCC2)nn1-c1ccccc1F	/	/	/	37%	/	/
CCOc1ccc(N2C(=O)CC(N3CCN(c4ccccc4OC)CC3)C2=O)cc1 (stereo not drawn)	/	-4%[0.457 µM]	8%	?	44%	-15%
O=C(c1ccccc1)c1ccccn1	11%	-1%	0%	-12%	30%	-6%
Cc1ccc(Cn2c(C(C)Nc3nc(-c4ccc(C)cc4)cs3)nc3cc(Cl)c(Cl)cc32)cc1 (stereo not drawn)	28µM*	40µM*	-14%	-27%	45µM*	?
Cc1ccc(C2c3[nH]c4ccccc4c3CCN2C(=O)c2ccccc2Br)cc1 (stereo not drawn)	-47%[59 µM]	?	/	0%	1%[57 µM]	?
O=C(/C=C/c1ccccc1)c1cc(Br)ccc(=O)c1O	13µM*	45µM*	16µM*	?	?	56µM*
COc1cccc(NC(=O)CNCc2ccccc2)c1	13%	-14%	-1%	1%	43%	12%
COc1cc(OC)c2c(C)c(CC(=O)Nc3cccc(C(C)=O)c3)c(=O)oc2c1	/	/	/	-16%	/	/
SMILES	G9a block	BAZ2B inh	Sfp PPTase inh	12-LOX inh	HP1b binding inh	JMJD2A Tudor inh
COC(=O)c1sc(N2CCCCC2)c(C#N)c1N	-31%	-38%	-4%	2%	-6%	-18%
CCOc1ccc(S(=O)(=O)NN=C2CCN(C(C)=O)CC2)cc1	50µM*	2%	13%	7%	37%	-12%
Cc1ccc2cccc(NC(=S)NC(=O)c3ccccc3)c2n1	?	?	?	?	-21%	?
CC(=O)N1CCN([C@H]2[C@@H]3OC[C@@H](O3)[C@@H](NC(=O)NC3CCCCC3)[C@@H]2O)CC1	/	/	/	2%[176 µM]	/	/
CC(CSc1n[nH]c(=S)s1)c1ccccc1 (stereo not drawn)	/	/	/	?	50µM*	18µM*
O=C(NCc1ccco1)c1ccc2nc3sc4c(c3c(=O)n2c1)CCCC4	?	2%	10µM*	/	/	/
O=S(=O)(NC[C@H]1O[C@@H](CO)[C@@H](O)[C@H]1N1CCCC1)c1cccs1	/	/	/	16µM*	/	/
COC(=O)c1ccc(NN=Nc2ccc(C)cc2)cc1	7.9µM*	?	-17%	18µM*	79µM*	32µM*
O=C(N/N=C/c1ccc2cccnc2c1)c1ccco1	28µM*	5%	23%	-15%	24%	-9%
COCCNC(=O)CCc1ccc(S(=O)(=O)Nc2ccc(C)cc2)cc1	-50%[2.33 µM]	-1%	79µM*	-29%	5%	-20%
CCCOc1ccccc1C(=O)Nc1ccc(OC)c2ncccc12	/	/	/	36%	/	/
C#CCOCCOCCOCCNc1nc(N2CCN(C(=O)CCCCCCCCCCNC(=O)Cn3cc(C[C@@H](C)O)nn3)CC2)nc(N2CCN(C(=O)CCCCCCCCCCNC(=O)[C@@H]([C@H](C)O)n3cc(C)nn3)CC2)n1	-1%[2.33 µM]	3%	/	/	33%	-27%
CCCCOc1ccccc1C(=O)Nc1ccc(OCC)c2ncccc12	/	/	/	-10%	/	/
CCOc1ccc2nc(SCc3ccc(C(=O)OC)o3)[nH]c2c1	-3%[59 µM]	7%	-5%	-1%	35%	-17%
Oc1cccnc1SCc1ccccc1	3%[2.33 µM]	?	/	6.3µM*	27%	-35%
CC1(C)Cc2c(c(N3CCOCC3)nc3sc4c(NCc5ccccc5)nnnc4c23)CS1	-46%[59 µM]	-22%	1%	5%	2%	-10%
O=C(/C=C/c1ccco1)NC(=S)Nc1ccc(N2CCCC2)cc1	?	10µM*	-29%	?	35µM*	?
CNC(=O)[C@@H]1C[C@H](n2cc(CN(C)C(=O)Nc3ccc(C)c(C)c3)nn2)CN1	/	/	/	25%	/	/
COc1ccc(CN2CCCC(CO)(Cc3cccc(Cl)c3)C2)cc1OC (stereo not drawn)	5%	-1%	2%	-2%	14%	-29%
Oc1ccc(/C=N/n2cnn(Cc3ccccc3Cl)c2=S)c(O)c1	3.2µM*	-29%	14µM*	?	-31%	?
CCn1c(SCC(=O)Nc2ccc(C(C)C)cc2)nc2c(=O)[nH]cnc21	/	/	/	6%	/	/

Assay outcomes from PubChem.
